# Source: PubChem BioAssay
# CYP2C19 act: increases human CYP2C19 enzyme activity. P33261. recombinant CYP2C19, luciferin-H EGE luminescence; stronger effect = higher value; 0 = fully inhibited enzyme, 1 = untreated enzyme. activation factor at 5 µM. 96,000 tested, under 10 active. AID 1025;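 active = activation factor of at least 2 at 5 µM in the primary screen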;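 also: 0 = wells with 2.5 mM tranylcypromine and 1 = vehicle-only wells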
# CYP2C9 activ: activators of human CYP2C9; activation factor at 5 µM; recombinant CYP2C9, luciferin-H conversion, luminescence; stronger effect = higher value; factor 1 = untreated enzyme, 0 = blocked; P11712; 96,000 compounds, 1.4% hits;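 active = activation factor of 2 or more for CYP2C9 at a 5 µM dose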;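 also: 0 = sulfaphenazole-blocked wells and 1 = vehicle-only wells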
# Pyk2 oligo antag: blocks oligomerization of human Pyk2 in cells | Q14289 | AID 1347419 | Q293 cells, Pyk2 FERM NanoBiT luminescence; stronger effect = lower value | 99,000 compounds, 0.83% hits | z-score (the deposit names both 25 µM and 10 µM);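 active = Z-score of -3 or lower, scaled per plate to the spread of control and sample wells; inactive = z-score above -3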;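 also: negative z-score means lost luminescence so less FERM oligomerization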
# CYP2C19 inh: inhibitors of human CYP2C19; inhibition, % at 5 µM; CYP2C19 Supersomes, luciferin-H EGE luminescence, 30 min; P33261; 96,000 compounds, 21% hits;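 active = CYP2C19 inhibition above a set limit at 5 µM in the primary screen, cut at about 50% in these data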;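 also: plate controls were negative control wells for no effect and 2.5 mM tranylcypromine positive control for full effect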
# CYP2C9 inh: inhibitors of human CYP2C9; P11712; CYP2C9 Supersomes, luciferin-H conversion, luminescence; inhibition, % at 5 µM; 96,000 compounds, 20% hits; AID 777;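 active = blocking of liver enzyme CYP2C9 beyond about 50% at 5 µM, limit read from the data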
# * hit, by the source's call; . = no result given. A selection: hits, their analogues and other compounds. The true share with any hit is near 28%.
SMILES,CYP2C19 act,CYP2C9 activ,Pyk2 oligo antag,CYP2C19 inh,CYP2C9 inh
COc1ccc(S(=O)(=O)Nc2cc(C)ccc2OC)cc1C,0,0.2,-1.81,100.1*,80.4*
Cc1cc(C)n(CC(O)Cn2ccc3ccccc32)n1 (stereo not drawn),0.3,0.6,-0.44,72.0*,41.3
CC(NC(=O)OCc1ccccc1)C(=O)OCN1C(=O)c2ccccc2C1=O (stereo not drawn),0.6,0.7,0.03,42.4,28.6
Cc1ccc(CNC(=O)Nc2ccccc2)cc1,0.1,0.7,1.08,91.5*,32.2
O=C(NCC1COc2ccccc2O1)C1CCCN(S(=O)(=O)c2cccc3nsnc23)C1 (stereo not drawn),0.5,0.4,-0.28,53.9*,61.0*
CN(C)S(=O)(=O)N1CCN(CC(=O)Nc2cc(Cl)ccc2Cl)CC1,0.3,0.7,0.49,71.5*,29.2
CCc1ccc(NC(=O)CCNS(=O)(=O)c2cccc3nsnc23)cc1,0.5,0.6,1,51.4*,41.8
C=CCOC(=O)C1=C(C)NC(C)=C(C(=O)OCC=C)C1/C=C/c1ccccc1,.,.,-2.94,.,.
O=C1c2cnccc2CN1Cc1ccccc1,1,1.1,0.63,-4.3,-10.0
CCOc1cc2[nH]c(=O)n(CCCCC(=O)NCc3ccco3)c(=O)c2cc1OCC,.,.,-0.05,.,.
CCC(C)NC(=O)CSc1ncccc1C(=O)O (stereo not drawn),1,1,-0.64,-3.6,1.7
CC(C)N(CCc1ccncc1)C(=O)Nc1ccc(F)cc1,0,0.1,.,97.0*,86.9*
Cc1ccc(-c2noc(CSc3nnc(-c4ccncc4)n3-c3ccc(C)cc3)n2)cc1,0.1,0.2,-1.06,85.9*,84.2*
CCN1C(=O)/C(=C\c2ccco2)C(C(=O)OC)=C1C,0.8,0.6,-0.21,22.9,35.2
CCOC(=O)c1ccc(NC(=O)c2nccnc2C(=O)O)cc1,1.1,1.3,.,-10.9,-29.7
CC(C)CNC(=O)CSc1nnc(-c2ccccn2)n1Cc1ccccc1,0.2,0.3,-0.12,79.8*,72.1*
O=C1CCCCCN1CSc1nc2ccccc2s1,0.7,1.2,2.09,33.5,-15.8
Clc1ccc2[nH]c3c(NCC4CCCO4)ncnc3c2c1 (stereo not drawn),0.3,0.2,.,73.6*,81.0*
Cc1ccc(-c2nc(Nc3ccccc3)n[nH]2)cc1,0.3,0.7,-1.01,68.8*,27.4
CC1=C(C#N)C(c2cn(-c3ccccc3)nc2-c2cccs2)C(C#N)=C(C)N1,0.3,0.2,-2.4,73.7*,75.3*
COc1ccc(CCC(=O)NCc2ccco2)cc1,0.9,1,0.25,10.4,1.7
CC(Oc1ccc(Cl)cc1Cl)C(=O)NCCCN(C)C (stereo not drawn),0.9,1,0.61,8.0,-3.5
COc1ccc(S(=O)(=O)n2oc(=O)cc2-c2ccccc2)cc1OC,0,1.9,-0.54,96.7*,-91.4
COc1cccc(C(c2nnnn2CCc2ccccc2)N2CCN(c3ccccc3)CC2)c1OC (stereo not drawn),.,.,-3.27*,.,.
Cc1ccc(SC/C(O)=C(\C#N)c2nc3ccccc3s2)cc1,0.5,0,-1.86,53.5*,99.7*
SMILES,CYP2C19 act,CYP2C9 activ,Pyk2 oligo antag,CYP2C19 inh,CYP2C9 inh
N#C/C(=C\c1cn(CCOc2ccccc2)c2ccccc12)C(=O)NCC1CCCO1 (stereo not drawn),0.4,0.1,-2.28,57.7*,92.4*
O=C1c2cccnc2C(Nc2ccccc2)N1Cc1ccco1 (stereo not drawn),0.8,0.8,0.47,17.5,15.1
NC1=NC(c2cn(-c3ccccc3)nc2-c2cccs2)n2c(nc3ccccc32)N1 (stereo not drawn),1.2,1,0,-15.9,-2.7
CC1CCCCN1c1nnc(NC(=O)c2cc(-c3ccc(Br)cc3)on2)s1 (stereo not drawn),0.8,0.4,.,16.4,61.9*
O=c1c2ccccc2c2ccccc2c(=O)n1Cc1ccco1,0.2,0.3,-0.31,81.4*,72.7*
CC(OC(=O)C1CCN(S(=O)(=O)c2ccccc2)CC1)C(=O)Nc1ncc(Cl)cc1Cl (stereo not drawn),0.2,0.1,1.6,75.4*,92.8*
CCN(CC)c1nc2n(c(=S)n1)CCS2,0.9,1,0.35,5.6,4.2
COc1ccc(CCNC(=O)CSc2nc(O)c(C(C)C)c(=O)[nH]2)cc1OC,.,.,0.14,.,.
COc1ccc(-c2nc(N)ncc2-c2csc(C)n2)c(O)c1,0.1,1,-0.68,87.0*,3.1
COc1ccccc1CNC(=O)CCN1C(=O)COc2ccc(C)cc21,0.4,0.9,-0.19,62.0*,10.2
COc1ccc(S(=O)(=O)CCc2nc3ccccc3s2)cc1,0.2,0.9,-1.05,75.5*,9.0
N#CCSc1nnc(Nc2ccccc2)s1,0.2,0.6,1.03,83.7*,41.7
CCCOC(=O)Nc1ccc(N2CCCCC2)cc1,1.1,1.2,-0.31,-7.5,-19.9
COc1ccc(/C=C/C(=O)NCc2cn(C)nc2C)cc1COc1ccc(Br)cc1,0.3,0.4,-0.92,67.1*,60.5*
O=C1c2ccccc2C(=O)N1Cc1nc2ccccc2c(=O)n1CCN1CCOCC1,.,.,-0.2,.,.
Cc1ccc(S(=O)(=O)Nc2c3ccccc3nc(=O)n2-c2ccccc2)cc1,1,0.8,-0.74,4.9,16.2
O=C(NCCc1ccccc1)C(=O)NN=C1CCCC1,1.1,1,1.43,-7.1,-2.3
CCOC(=O)c1c(NC(=O)CN2CCOCC2)sc2c1CCCC2,0,0,-0.39,99.0*,100.3*
CCCCOc1ccccc1Cn1c(=O)oc2ccc(C)cc21,0.1,0.1,-2.46,86.8*,87.7*
COc1ccc(C2c3c(-c4cc(Cl)c(C)cc4O)n[nH]c3C(=O)N2Cc2cccnc2)cc1OC (stereo not drawn),0.1,0.1,-3.86*,85.7*,92.7*
CSc1nc2ccc(Cl)cc2[nH]1,.,.,-0.84,.,.
CCN(CC)S(=O)(=O)c1ccc(C(=O)NCc2n[nH]c(=S)n2Cc2ccccc2)cc1,1.1,0.9,1.05,-6.7,13.9
Cc1cc(S(=O)(=O)N2CCCC2)ccc1OCC(=O)NCc1ccco1,0.6,0.5,0.51,40.2,50.0*
O=S(=O)(c1ccc(Cl)s1)N1CCC(Cc2ccccc2)CC1,0.8,0.3,-0.74,25.0,67.8*
Cc1cccc(C)c1NC(=O)CSc1nc2ccccc2c(=O)[nH]1,0.7,0.8,0.73,26.5,17.1
CC(=O)c1c(C)[nH]c(C(=O)OCC(=O)N2CCN(S(=O)(=O)c3ccc(C)cc3C)CC2)c1C,0.4,0.5,-1.65,60.6*,50.5*
CC(=O)NC1(C(F)(F)F)C(=O)NC(C)=C1C#N (stereo not drawn),1.2,1.1,-0.15,-17.5,-12.9
Cc1ccc(/C=N\NC(=O)Cn2c(C)nc3ccccc32)o1,1,0.9,1.37,3.7,9.6
